Experimental data: PubChem BioAssay AID1259343 (VanderVen Lab, College of Veterinary Medicine, Cornell …, 2017)
Out of some 6,200 compounds screened, about 2,900 (47%) were called active. Rule as the data show it: active = inhibition above about 50%; inactive = the rest. The set was probably picked from earlier hits. Some of the results follow.

Test: Mycobacterium tuberculosis growth inhibition, primary screen (AID 1259343)
Conditions: inhibition: at 10 µM, stronger effect = higher value; outcome: 10 uM

Compound	inhibition
CC1=NN(c2ccc(C(=O)N(C)Cc3ccccc3O)cc2)CC1	23.1% (inactive)
CCCC(C)C(=O)Nc1ccc(-c2nccs2)cc1 (stereo not drawn)	89.9% (active)
N=C1c2ccccc2CN1c1ccc(OC(F)(F)C(F)F)cc1	64.2% (active)
O=c1c2ccccc2nc(SCc2ccc([N+](=O)[O-])cc2)n1CC1CCCO1 (stereo not drawn)	26.6% (inactive)
O=C(COc1ccc2oc3c(c2c1)CCCC3)NCc1cccnc1	-6.78% (inactive)
CCCc1ccc(CN2CCN(Cc3cccc(F)c3)CC2)o1	45.4% (inactive)
Cc1oc(-c2ccccc2Cl)cc1CO	35.3% (inactive)
Cc1ccc(CNC(=O)c2c(O)nc3sccn3c2=O)cc1	74.4% (active)
CC(=O)Nc1cc(C)nn1-c1nc(C)cc(=O)[nH]1	100% (active)
CCC(C)C(=O)Nc1nc(-c2ccc(Cl)cc2)c(C)s1 (stereo not drawn)	70.1% (active)
COc1ccc(Cl)cc1C(=O)Nc1cc(C)nn1-c1nc(C)cc(=O)[nH]1	101% (active)
Cc1ccc(CSc2nc(CC(=O)NC3CCCC3)cs2)cc1	3.98% (inactive)
O=S(=O)(Nc1cc(F)ccc1F)c1cc(Cl)cc(Cl)c1	64.2% (active)
O=C(Cn1nc(-c2ccc(F)cc2)oc1=O)N1CCSc2ccccc21	80.5% (active)
CC(=O)Nc1ccc(Sc2nc(C)cc(C)c2C#N)cc1	-11.9% (inactive)
O=C1NC(=O)C(=Cc2cc(Br)c(Sc3ccc(Cl)cc3)o2)S1	85.2% (active)
CCc1ccc(CN(C)C(=O)c2cc(COc3ccc(-n4cncn4)cc3)on2)cc1	36.7% (inactive)
CN(Cc1ccc(Cl)cc1Cl)C(=O)C1CCN(c2ccccc2[N+](=O)[O-])CC1	45% (inactive)
CC(NC(=O)Nc1cccnc1N1CCCC1)c1ccn(C)c1 (stereo not drawn)	-18.1% (inactive)
COc1ccc(Cl)cc1NC(=O)c1ccc2c(c1)OCCCO2	29.1% (inactive)
CN=c1scc(-c2ccccc2F)n1N=Cc1cccc(F)c1	98.1% (active)
CC(=O)O[C@@H]1C[C@@]2(C)[C@H](c3ccoc3)C[C@H]3O[C@]32[C@]2(C)C(=O)C(O)=C3C(C)(C)C(=O)C=C[C@]3(C)C12 (stereo partly drawn)	94.8% (active)
CNC(=O)C(C#N)C(=O)c1sc(-c2ccc(Cl)s2)nc1C (stereo not drawn)	54.5% (active)
O=C1CCCCC1Sc1nn(-c2ccc(F)cc2)c(=S)s1 (stereo not drawn)	70.1% (active)
CC1CCN(C(=O)CSc2nnc(C(C)Oc3ccc(F)cc3)o2)CC1 (stereo not drawn)	-37.3% (inactive)
CC(=NNC(=S)NC1CCCCC1)c1ccc(C)o1	-13.8% (inactive)

Compound	inhibition
CC(SC(=S)N1CCCC1)c1nc(C2CC2)no1 (stereo not drawn)	-46.6% (inactive)
O=C1CC(c2ccc(O)cc2)Oc2ccccc21 (stereo not drawn)	72.9% (active)
CC(C)NS(=O)(=O)CCCOc1ccc2c(c1)OCO2	50.3% (active)
Cc1cc(CN2CCN(c3c(Br)cnc4nc(-c5ccc(N6CCN(C)CC6)cc5)[nH]c34)CC2)no1	23.4% (inactive)
NC(=S)NN=Cc1c[nH]c2ccccc12	inactive
OCCC#Cc1ccc(CN2CCCC(CO)(Cc3ccccc3)C2)cc1 (stereo not drawn)	69.2% (active)
CC(=NNc1nc(C)cc(C)n1)c1cc2c(ccc3ccccc32)o1	16.4% (inactive)
Cc1oc(C)c(C(=O)NC2(c3ccccc3)CCC2)c1Br	20.5% (inactive)
CCc1nc(Nc2cccc(C(F)(F)F)c2)c2ccc(Cl)cc2n1	88.9% (active)
O=C(Nc1cccc(-c2cccc(F)c2)c1)C1CCN(Cc2cccc3cnccc23)CC1	75.2% (active)
FC(F)(F)c1nnc2ccc(NCCC3CCCC3)nn12	18% (inactive)
O=C(NCc1ccc(Cl)s1)c1cc(COc2cccc(C(F)(F)F)c2)on1	82.4% (active)
O=C(O)c1cccnc1Nc1ccc(Cl)c(Cl)c1	63.9% (active)
CCCCc1ccc(N=Cc2c(C)c(C#N)c(=O)n(CCCC)c2O)cc1	4.37% (inactive)
CC(C)(C)C1CCc2c(C(=O)N/N=C\c3ccoc3)csc2C1 (stereo not drawn)	79.8% (active)
Cc1cc(C)c(C(O)c2ncc(-c3cccc4ccccc34)[nH]2)c(C)c1 (stereo not drawn)	78.9% (active)
CC(C)NS(=O)(=O)Cc1ccc(CNC(=O)Nc2ccc(-c3ccccc3)cc2)cc1	-37.3% (inactive)
Cc1cc(=O)[nH]c(-n2nc(C)cc2NC(=O)Cc2cccs2)n1	101% (active)
CCc1cc(-c2n[nH]c(C)c2-c2nc3ccccc3s2)c(O)c(CN2CCN(C)CC2)c1O	10.5% (inactive)
Cc1cccc2cc(C(=O)N3C[C@H]4CC=CC[C@H]4C3)oc12	72.4% (active)
Brc1cc(CNC2C3CCCC2CN(C2CC2)C3)cs1 (stereo not drawn)	23.7% (inactive)
Fc1ccc(NC(=S)NC2CCCCC2)c(F)c1F	18.1% (inactive)
COc1ccc(OCc2cc(C(=O)N(C)CC3CCCCO3)no2)c(Cl)c1 (stereo not drawn)	inactive
Cc1cc(O)c(S(=O)(=O)c2cc(Cl)c(Cl)cc2Cl)c(=O)[nH]1	60.9% (active)
Oc1cccc(/C=N\Nc2cc(N3CCCC3)nc(N3CCCC3)n2)c1	14% (inactive)
CCc1cc(=O)[nH]c(-n2nc(C)cc2N)n1	83.4% (active)

Compound	inhibition
N#Cc1cccc(NC(=O)NCc2cc(F)cc(F)c2)c1	-9.78% (inactive)
O=C(c1cnn2cccnc12)N1CCOc2ccc(C(O)C(c3ccccc3)c3ccccc3)cc2C1 (stereo not drawn)	-21.2% (inactive)
C=CCNC(=S)Nc1ccc(SC(F)F)cc1	53.4% (active)
Cc1cccc(NC(C)c2nnc(-c3cccs3)o2)c1C (stereo not drawn)	61.2% (active)
CCc1c(C)nc(-c2cccc(C(F)(F)F)c2)nc1N1CCNCC1	33.2% (inactive)
Cc1c(C(=O)NCc2ccc(Cl)c(Cl)c2)sc(=O)n1Cc1ccc(F)cc1	17.9% (inactive)
COc1ccc2nc(C(=O)NCC(C)c3ccccc3)ccc2c1 (stereo not drawn)	52.4% (active)
N#Cc1ccc(NS(=O)(=O)c2ccc(F)c(Cl)c2)nc1	27% (inactive)
COc1cccc(Cc2nsc(Oc3ccc(CC(=O)O)cc3)n2)c1	88.3% (active)
C=CCN1C(=O)C(=O)N(CC(=O)c2cc(C)n(CCCOC)c2C)C1=O	-11.2% (inactive)
CCOC(=O)c1c(N)sc(C(N)=O)c1C	84.7% (active)
COc1cccc(-c2cc(N)c(=O)n(Cc3ccc(C(F)(F)F)cc3)n2)c1	22.8% (inactive)
O=C(NCc1ccc(Cl)cc1)c1c(O)nc2sccn2c1=O	81.1% (active)
C(=NC1=NN(c2ccccc2)CC1)c1ccccc1	54% (active)
CN(Cc1cc(-c2ccncc2)no1)Cc1cc2ccccc2o1	23.3% (inactive)
CCOc1ccc(N2CC(C#N)=C3c4cc(OC)c(OC)cc4CCN3C2)cc1	94.9% (active)
CCN=c1scc(-c2ccc(C)cc2)n1N=C(C)c1ccc(C)o1	42.6% (inactive)
Cc1cc([N+](=O)[O-])cc(C(C)(C)C)c1O	101% (active)
O=C(NC1CCCC1)c1cc(-c2cccs2)on1	93.6% (active)
Fc1ccc(N2CCN(C[C@H]3CN4CC[C@H]3C[C@@H]4CNC(=S)Nc3ccc(-n4cccn4)cc3)CC2)cc1	95.6% (active)
CC(NC(=O)c1cc(Cl)ccc1F)c1ccc(Cl)s1 (stereo not drawn)	41.4% (inactive)
CCc1ccc(C2C=C(c3ccc(F)cc3)Nc3nnnn32)cc1 (stereo not drawn)	80.2% (active)
CC(C(=O)Nc1ccc(C23CC4CC(CC(C4)C2)C3)cc1)n1cncn1 (stereo not drawn)	95.9% (active)
COc1cc(NC(=O)c2ccc(C)o2)cc(OC)c1	81.4% (active)
Cc1ccc(CN(C)c2ccc(C(=O)O)cc2)cc1	51.7% (active)
COc1cccc(-c2cc3c(Nc4ccc5c(c4)OCO5)nccc3n2C)c1	85.6% (active)

Compound	inhibition
CC1Cc2cc(CNC(=O)c3cc(C(C)C)nn3C)ccc2O1 (stereo not drawn)	3.55% (inactive)
Cc1c(NC(=S)NC(=O)c2ccc(Br)o2)c(=O)n(-c2ccccc2)n1C	-13.3% (inactive)
C/C(=C\c1ccccc1)C1Nc2ccccc2C(=O)N1C (stereo not drawn)	48.1% (inactive)
COc1cc(C(=O)Nc2ccc(-c3cnco3)cc2)ccc1C	49.6% (inactive)
S=C(NC1Cc2ccccc2C1)N1CCCC1	14.2% (inactive)
CNC(=O)NC(=O)C(C)Sc1nnc(SCC(C)C)s1 (stereo not drawn)	89.7% (active)
COC(=O)CC(=O)N1CCC(Cc2ccc(-c3ccccc3)cc2)CC1	87% (active)
O=c1ccc(-c2ccc(Br)cc2)nn1Cc1cccc(F)c1	-4.34% (inactive)
Cc1ccc(-c2noc(COc3ccc(C(C)C)cc3)n2)cc1	95.7% (active)
C=CCOc1ccccc1CN(C(=O)CCl)c1ccc2c(c1)OCCO2	37.2% (inactive)
Cc1ccc(CNc2nc3c(s2)CCCC3)cc1	74% (active)
C=CCN=c1scc(-c2ccccc2F)n1N=Cc1ccc2c(c1)OCCO2	9.72% (inactive)
CCOC(=O)c1c(C)nn(-c2ccc(C(=O)NC3CCC(C)CC3)cc2)c1C (stereo not drawn)	38.6% (inactive)
C(=NOCc1ccc(CON=Cc2ccccc2)cc1)c1ccccc1	16.2% (inactive)
CC1CC(C)CN(C(=O)c2cc3c(s2)CCC3)C1 (stereo not drawn)	8.3% (inactive)
OCC#CCSc1nnc(-c2cccc(Br)c2)o1	-10.9% (inactive)
Cc1nc(Cl)cc(NC(C)c2ccc(Cl)c(Cl)c2)n1 (stereo not drawn)	6.72% (inactive)
N#CC(C(=O)CC1CCCC1)c1nc(N)nc(Nc2ccccc2)n1 (stereo not drawn)	1.29% (inactive)
N#Cc1cccc(S(=O)(=O)Oc2ccc(F)c(F)c2)c1	100% (active)
CC(NC(=O)C1Cc2cc(Cl)ccc2O1)c1ccc(F)c(F)c1 (stereo not drawn)	59.3% (active)
O=C(Nc1ccc([N+](=O)[O-])cc1)c1ccc(Br)s1	91.6% (active)
O=C(c1ccc2ccccc2c1)C1CCCN(S(=O)(=O)Cc2ccccc2)C1 (stereo not drawn)	23.8% (inactive)
Cc1nn(C)c(C)c1CCC(=O)Nc1ccc(C(C)(C)C#N)cc1	71% (active)
CCCc1cc(NCc2cccnc2)n2ncc(-c3ccccc3)c2n1	13.7% (inactive)
Cc1cccc2nc(COc3ccc4ccccc4c3Br)cn12	41.5% (inactive)
